In PubChem BioAssay (NCI):
Where “and” joins values, the source holds several entries; their conditions need not be identical. Identical values can stand only once. This is part of a sample that, as a whole, favours compounds with a hit. Of some 83,000 tested, about 20% had one in any assay.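 For each line, cells grew in 96-well plates with the test compound present at a single concentration for 48 hours.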 Unmarked numbers belong to inactive results. Calls of active or inactive are those of the source. The calls were made as follows: active = growth percent below 10; inactive = the rest.

How the values were obtained:
Assay in all cases: NCI-60 one-dose screen, 48 h (100 = growth as untreated, 0 = no growth, -100 = all killed)
NCI-H226 lung = conditions: 10 µM
NCI-H322M lung = conditions: 10 µM
HOP-62 NSCLC = conditions: 10 µM
A549/ATCC NSCLC = conditions: 10 µM
786-0 renal = conditions: 10 µM
COLO 205 colon = conditions: 10 µM
DU-145 prostate = conditions: 10 µM
SF-268 CNS = conditions: 10 µM
SF-295 CNS = conditions: 10 µM
SF-539 CNS = conditions: 10 µM
HCT-15 colon = conditions: 10 µM
SNB-75 CNS = conditions: 10 µM
SNB-19 CNS = conditions: 10 µM
U251 CNS = conditions: 10 µM
PC-3 prostate = conditions: 10 µM
EKVX NSCLC = conditions: 10 µM
UO-31 renal = conditions: 10 µM
ACHN renal = conditions: 10 µM
HL-60(TB) leukemia = conditions: 10 µM unless noted
CCRF-CEM leukemia = conditions: 10 µM

Structure (SMILES): CCC(C)[C@H]1C(=O)O[C@H](C(C)C)C(=O)N(C)[C@@H](C(C)C)C(=O)O[C@H](C(C)C)C(=O)N(C)[C@@H](C(C)C)C(=O)O[C@H](C(C)C)C(=O)N1C (stereo not given in full)
- growth (NCI-H226 lung): 21.2%
- growth (NCI-H322M lung): 14.3%
- growth (HOP-62 NSCLC): 15%
- growth (A549/ATCC NSCLC): 14.5%
- growth (786-0 renal): 20.9%
- growth (COLO 205 colon): -74.7% (active)
- growth (DU-145 prostate): 26.9%
- growth (SF-268 CNS): 21.9%
- growth (SF-295 CNS): 9.15% (active)
- growth (SF-539 CNS): 19.1%
- growth (HCT-15 colon): 14.6%
- growth (SNB-75 CNS): 2.63% (active)
- growth (SNB-19 CNS): 21.6%
- growth (U251 CNS): 13.5%
- growth (PC-3 prostate): 12.2%
- growth (EKVX NSCLC): 24%
- growth (UO-31 renal): -10.8% (active)
- growth (ACHN renal): 9.28% (active)
- growth (HL-60(TB) leukemia): -48.8% (active)
- growth (CCRF-CEM leukemia): 7.02% (active)

Structure (SMILES): COC1[C@@H]2C[C@H]3C(C)(C)O[C@@](C/C=C(/C)C(=O)O)(C2=O)[C@]32Oc3c(CC=C(C)C)c4c(c(O)c3C(=O)[C@H]12)C=CC(C)(C)O4 (stereo not given in full)
- growth (NCI-H226 lung): 23%
- growth (NCI-H322M lung): -67% (active)
- growth (HOP-62 NSCLC): -24.8% (active)
- growth (A549/ATCC NSCLC): -20.3% (active)
- growth (786-0 renal): -50.8% (active)
- growth (COLO 205 colon): -72.1% (active)
- growth (DU-145 prostate): -97.2% (active)
- growth (SF-268 CNS): -45.5% (active)
- growth (SF-295 CNS): -55.2% (active)
- growth (SF-539 CNS): -23% (active)
- growth (HCT-15 colon): -43.1% (active)
- growth (SNB-75 CNS): -24.3% (active)
- growth (SNB-19 CNS): -69.5% (active)
- growth (U251 CNS): -91.1% (active)
- growth (PC-3 prostate): -18.4% (active)
- growth (EKVX NSCLC): -46.5% (active)
- growth (UO-31 renal): -69.6% (active)
- growth (ACHN renal): -71% (active)
- growth (HL-60(TB) leukemia): -29.8% (active)
- growth (CCRF-CEM leukemia): -1.89% (active)

Structure (SMILES): CCCCCCCCCC(=O)N[C@@](C)(CC)C(=O)N1CCC[C@H]1C(=O)N[C@@H](CC(C)C)C(=O)N[C@@](C)(CC)C(=O)N[C@@H](CCC(N)=O)C(=O)N[C@H](CCC(N)=O)C(=O)NC(C)(C)C(=O)NC(C)(C)C(=O)N[C@@H](CCC(N)=O)C(=O)N[C@H](CC(C)C)C(=O)N[C@H](CO)CC(C)C
- growth (NCI-H226 lung): -71.9% (active) and -72.7% (active)
- growth (NCI-H322M lung): -94.9% (active) and -60.9% (active)
- growth (HOP-62 NSCLC): -74.3% (active) and -67.3% (active)
- growth (A549/ATCC NSCLC): -48.6% (active) and -38% (active)
- growth (786-0 renal): -78.5% (active) and -80.4% (active)
- growth (COLO 205 colon): -63.2% (active) and -52.1% (active)
- growth (DU-145 prostate): -99.1% (active) and -81.9% (active)
- growth (SF-268 CNS): -80.5% (active) and -64.9% (active)
- growth (SF-295 CNS): -91.7% (active) and -90.9% (active)
- growth (SF-539 CNS): -97.2% (active) and -100% (active)
- growth (HCT-15 colon): -77.8% (active) and -78.1% (active)
- growth (SNB-75 CNS): -90.8% (active) and -96.3% (active)
- growth (SNB-19 CNS): -93.9% (active) and -99.6% (active)
- growth (U251 CNS): -75.9% (active) and -77.1% (active)
- growth (PC-3 prostate): -87.2% (active) and -63.7% (active)
- growth (EKVX NSCLC): -86.7% (active) and -89.1% (active)
- growth (UO-31 renal): -96.4% (active) and -89.3% (active)
- growth (ACHN renal): -93% (active) and -98.4% (active)
- growth (HL-60(TB) leukemia): -61.8% (active) and -23.6% (active)
- growth (CCRF-CEM leukemia): -38.9% (active) and -40.9% (active)
